± gives the standard deviation of the averaged measurements.
compound: CCCCCC(C)=O [2-heptanone]; test: control-subtracted net OSN firing rate; higher = stronger neuronal activation; conditions: odorant dilution (vol/vol): 1/100
Procedure: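 Single sensillum recordings from olfactory sensory neurons. The neurons sit in the maxillary palp or antennal sensilla of D. melanogaster (wild type, mutants, or at1 empty-neuron lines expressing Or42a homologs or the A181D S307P mutant) and of four Scaptomyza species. Each odorant was given as a 1 s pulse from 20 µl loaded on filter paper at 1:100 vol/vol, diluted in mineral oil (γ-hexalactone in DMSO). Spikes were counted in a 0.5 s window starting 0.2 s after onset, background was subtracted, the count was doubled, and the mean solvent-control response was subtracted.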

Target | control-subtracted net OSN firing rate [spikes/s]
S. hsui pb2b-like | 8.67 ± 16
S. flava pb1b-like | -22 ± 27
Canton-S (D. melanogaster) pb3b | 16.3 ± 24
S. montana pb3a-like | 97.3 ± 25
Canton-S (D. melanogaster) pb2a | 3.71 ± 7.3
S. pallida pb1a-like | 95.7 ± 29
S. montana pb1a-like | 64.7 ± 19
S. flava pb2b-like | -1 ± 14
S. hsui pb3a-like | 148 ± 31
S. flava pb1a-like | 104 ± 19
S. hsui pb1b-like | -8.33 ± 8
S. montana pb1b-like | -12.3 ± 22
S. flava pb2a-like | 7.33 ± 3.7
Canton-S (D. melanogaster) pb3a | 5.67 ± 5.5
S. montana pb2a-like | 7 ± 13
S. montana pb3b-like | -2 ± 6.5
S. hsui pb2a-like | 8.67 ± 6.3
S. montana pb2b-like | 8 ± 10
S. pallida pb3b-like | -7.67 ± 13
Canton-S (D. melanogaster) pb1a | 161 ± 48
S. hsui pb1a-like | 136 ± 22
S. pallida pb1b-like | -9 ± 13
Canton-S (D. melanogaster) pb2b | 0.286 ± 11
S. pallida pb2b-like | 26.3 ± 7.8
S. hsui pb3b-like | -6.67 ± 5.9
S. pallida pb2a-like | 7.67 ± 6.6
S. flava pb3a-like | 133 ± 40
S. flava pb3b-like | -8.67 ± 26
Canton-S (D. melanogaster) pb1b | -10 ± 9.1
S. pallida pb3a-like | 115 ± 19
